Source: PubChem BioAssay
Records with an inconclusive call do not appear. The source made the active and inactive calls.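 Rule for the calls, unless noted: active = inhibition above the screen-wide mean plus 3 SD, about 51%; inactive = the rest.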

Legend:
[1] = yeast TOR pathway RPL19A-GFP modulators, primary screen, cell-based, S. cerevisiae, multiplex flow cytometry (AID 1862; in the data active = percent of DMSO control GFP below about 86%;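 note: lower values mimic rapamycin by blocking the RPL19A rise seen in DMSO cells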); conditions: S. cerevisiae RPL19A-GFP strain, flow cytometry fluorescence, 3 h; at 10 µM; stronger effect = lower value
[2] = modulators of MEP2-GFP levels in yeast, primary screen, S. cerevisiae, multiplex flow cytometry (AID 1867;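 active = GFP response, as percent of the DMSO control, above the screen-wide mean plus 3 SD, about 139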;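 note: median GFP channel fluorescence of barcode-gated MEP2-GFP cells measured by flow cytometry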); conditions: S. cerevisiae MEP2-GFP strain, 3 h, at 10 µM, stronger effect = higher value, 100% means same as DMSO wells
[3] = modulators of CIT2-GFP expression in yeast, primary screen, S. cerevisiae, GFP fusion, multiplex flow cytometry (AID 1870;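 active = percent response above a set limit, the screen-wide mean plus 3 SD, cut at about 130% in these data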;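 note: barcoded CIT2-GFP strain pooled with four other GFP strains with rapamycin as positive control; median GFP fluorescence per well over plate mean of DMSO wells so 100% = DMSO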); conditions: 3 h, at 10 µM, stronger effect = higher value
[4] = modulators of LAP4-GFP expression in yeast, primary screen, S. cerevisiae, multiplex flow cytometry (AID 1873;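 active = GFP signal, as percent of the solvent control, above the screen mean plus 3 SD, about 149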); conditions: 3 h, at 10 µM, stronger effect = higher value
[5] = modulators of AGP1-GFP expression in yeast TOR pathway, primary screen, cell-based, multiplex flow cytometry, S. cerevisiae (AID 1887;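 active = GFP signal above the screen-wide mean plus 3 SD, that is over about 124.5% of the solvent control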;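 note: AGP1-GFP fusion strain of S. cerevisiae within a five-strain barcoded multiplex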); conditions: 3 h, at 10 µM, stronger effect = higher value
[6] = inhibitors of CD8+ T cell-vesicle binding, pilot screen, LFA-1/ICAM-1 modulator project, MLPCN validation set, flow cytometry (AID 2523;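 active = response below a set limit, under 55% cells CD8-positive and vesicle-bound, and CD8 cells' 90th-percentile brightness under 279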;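 for vesicle binding response: mean PE anti-B7-1 fluorescence of CD8+ cells relative to row control; 100% = QL9-loaded vesicles with DMSO vehicle in the same plate row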); conditions: 2C mouse CD8+ T cells, at 7 µM, stronger effect = lower value; double positive events: measured here: CD8+/vesicle+ event percentage
[7] = molecular target: Integrin beta-1 (Homo sapiens) + Integrin alpha-4 (Homo sapiens) (UniProt P13612+P05556); test: inhibition of HUTS-21 binding to VLA-4, pilot screen, VLA-4 allosteric modulator project, U937 cells, HUTS-21 mAb, flow cytometry, validation set (AID 2674;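 active = inhibition above 50%, about 3 SD of the validation set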;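 note: antibody binding induced by the VLA-4 ligand LDV present at three times its Kd; 0% = LDV ligand with antibody and no compound and 100% = antibody without LDV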); conditions: HUTS-21 LIBS mAb binding, at 6.7 µM, stronger effect = higher value, binding induced by LDV ligand
[8] = superoxide lowering in aged yeast cells, pilot screen, validation compound set (AID 2706;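 active = superoxide response below 65% of plate, a cut near 3 SD across the whole screen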;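 note: yeast exposed to compound for one week at 30 degrees C before staining; 100% = mean of all compound wells on the same plate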); conditions: S. cerevisiae aging, superoxide DHE fluorescence; at 10 µM; stronger effect = lower value
[9] = molecular target: Beta-adrenergic receptor kinase 1 (Homo sapiens) (UniProt P25098); test: GRK2 binders displacing RNA aptamer, biochemical, validation, human GRK2, bead flow cytometry (AID 488806;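 active = aptamer binding inhibition above 30%, about 3 SD of noise from non-fluorescent compounds; inactive = inhibition at or below 30%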); conditions: bead-bound GRK2, FAM-aptamer displacement, at 10 µM, stronger effect = higher value
[10] = molecular target: Beta-2 adrenergic receptor (Homo sapiens) (UniProt P07550); test: beta2AR agonists driving receptor internalization, pilot screen, cell-based, FAP fluorogen, flow cytometry, validation set (AID 504459;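 active = percent response above 42, roughly 3 SD of non-fluorescent test compounds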;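 note: agonist-driven loss of surface beta2AR via internalization measured by FAP dye flow cytometry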); conditions: Am2.2-beta2AR cells, FAP surface receptor flow cytometry; at 10 µM; stronger effect = higher value
[11] = molecular target: AP-2 complex subunit beta (Homo sapiens) (UniProt P63010); test: inhibitors of arrestin peptide binding to AP2, pilot screen, biochemical, validation set, GST-AP2 beads, flow cytometry (AID 504541;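 active = inhibition above 54%, about 3 SD of non-fluorescent compounds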;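 note: AP2 carries R879A mutation and is captured from E. coli lysate; bead-bound FITC arrestin peptide fluorescence measuring arrestin peptide binding to AP2; 0% = DMSO wells and 100% = excess unlabeled arrestin peptide control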); conditions: FITC arrestin peptide, at 10 µM, stronger effect = higher value, AP2 beta2 appendage fragment, R879A mutant
[12] = yeast V-ATPase proton transport modulators, S. cerevisiae, pHLuorin, HTS validation (AID 504600; in the data active = response above about 15%;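 note: plate controls were DMSO for no effect and reference compound for full effect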); conditions: S. cerevisiae pHLuorin cytosolic pH, at 10 µM, stronger effect = higher value
[13] = test system: anti-desmoglein-3 scFv antibody binding to human DSG3; test: inhibitors of anti-DSG3 scFv binding to DSG3, pilot screen, biochemical, validation compound set, bead-based, flow cytometry (AID 588368;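 active = binding below the plate cutoff, the plate median minus 3 SD, with a reading above zero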;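 note: signal is the median channel fluorescence of bead-bound GFP antibody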); conditions: Protein G beads, DSG3-Fc, scFv-GFP binding, at 10 µM, stronger effect = lower value
[14] = inhibitors of fungal efflux pumps CDR1, CDR2, MDR1, pilot screen, validation compound set, multiplex, phenotypic (AID 588506;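 active = efflux inhibition above 0.42, the validation set average plus 4 SD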;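 note: Nile Red retained in cells so higher fluorescence means more efflux inhibition; 0 = negative control wells and 1 = enniatin B 25 µM full block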); conditions: S. cerevisiae pump-expressing triplex, Nile Red efflux flow cytometry; at 10 µM; stronger effect = higher value; the pumps come from Candida albicans
[15] = molecular target: ATP-binding cassette sub-family B member 6 (Homo sapiens) (UniProt Q9NP58); test: ABCB6 transporter inhibitors, pilot screen, K562-ABCB6 cells, flow cytometry, validation set (AID 588550); conditions: K562-ABCB6 porphyrin accumulation, 1 h, at 10 µM, stronger effect = higher value;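 note: 0% = DMSO wells and 100% = benzethonium chloride 70 µM positive control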
[16] = promoters of myeloid differentiation in arrested cells, primary screen, cell-based, GFP/MAC1 double positive, flow cytometry, validation set (AID 588685;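 active = differentiation response of at least 50%, scaled between solvent and reference control, from cells with both markers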;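 note: compound exposure lasts four days before antibody staining and flow analysis; 0% = DMSO wells and 100% = 5 µM fulvestrant positive control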); conditions: ER-HoxA9 marrow cells, stronger effect = higher value, normalized: vehicle 0, fulvestrant 100

Chain of ATP-binding cassette sub-family B member 6 (Homo sapiens) (Q9NP58 whole entry, looked up): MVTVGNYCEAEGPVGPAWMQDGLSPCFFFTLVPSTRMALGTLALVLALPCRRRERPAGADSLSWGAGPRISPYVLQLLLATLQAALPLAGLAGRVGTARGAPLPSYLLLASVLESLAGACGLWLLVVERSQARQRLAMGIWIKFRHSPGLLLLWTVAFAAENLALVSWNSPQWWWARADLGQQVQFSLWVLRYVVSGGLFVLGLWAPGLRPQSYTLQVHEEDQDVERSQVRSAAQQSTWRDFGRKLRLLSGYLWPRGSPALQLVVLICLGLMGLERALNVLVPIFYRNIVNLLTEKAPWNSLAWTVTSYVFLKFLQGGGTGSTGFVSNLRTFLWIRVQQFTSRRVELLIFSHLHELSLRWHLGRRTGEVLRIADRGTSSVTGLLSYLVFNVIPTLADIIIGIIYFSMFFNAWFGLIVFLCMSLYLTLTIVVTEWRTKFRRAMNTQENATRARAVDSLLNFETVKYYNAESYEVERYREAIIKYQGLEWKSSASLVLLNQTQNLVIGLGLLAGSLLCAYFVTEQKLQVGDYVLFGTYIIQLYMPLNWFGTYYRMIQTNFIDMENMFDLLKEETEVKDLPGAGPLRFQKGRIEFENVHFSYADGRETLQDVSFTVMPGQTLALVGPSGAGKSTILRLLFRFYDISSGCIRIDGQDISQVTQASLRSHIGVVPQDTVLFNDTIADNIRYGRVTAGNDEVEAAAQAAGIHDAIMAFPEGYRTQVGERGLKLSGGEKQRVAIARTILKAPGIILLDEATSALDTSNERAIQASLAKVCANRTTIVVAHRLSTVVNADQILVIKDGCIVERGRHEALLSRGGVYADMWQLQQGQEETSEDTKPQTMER
Chain of AP-2 complex subunit beta (Homo sapiens) (P63010 whole entry, looked up, the tested form may be a part, one chain of several): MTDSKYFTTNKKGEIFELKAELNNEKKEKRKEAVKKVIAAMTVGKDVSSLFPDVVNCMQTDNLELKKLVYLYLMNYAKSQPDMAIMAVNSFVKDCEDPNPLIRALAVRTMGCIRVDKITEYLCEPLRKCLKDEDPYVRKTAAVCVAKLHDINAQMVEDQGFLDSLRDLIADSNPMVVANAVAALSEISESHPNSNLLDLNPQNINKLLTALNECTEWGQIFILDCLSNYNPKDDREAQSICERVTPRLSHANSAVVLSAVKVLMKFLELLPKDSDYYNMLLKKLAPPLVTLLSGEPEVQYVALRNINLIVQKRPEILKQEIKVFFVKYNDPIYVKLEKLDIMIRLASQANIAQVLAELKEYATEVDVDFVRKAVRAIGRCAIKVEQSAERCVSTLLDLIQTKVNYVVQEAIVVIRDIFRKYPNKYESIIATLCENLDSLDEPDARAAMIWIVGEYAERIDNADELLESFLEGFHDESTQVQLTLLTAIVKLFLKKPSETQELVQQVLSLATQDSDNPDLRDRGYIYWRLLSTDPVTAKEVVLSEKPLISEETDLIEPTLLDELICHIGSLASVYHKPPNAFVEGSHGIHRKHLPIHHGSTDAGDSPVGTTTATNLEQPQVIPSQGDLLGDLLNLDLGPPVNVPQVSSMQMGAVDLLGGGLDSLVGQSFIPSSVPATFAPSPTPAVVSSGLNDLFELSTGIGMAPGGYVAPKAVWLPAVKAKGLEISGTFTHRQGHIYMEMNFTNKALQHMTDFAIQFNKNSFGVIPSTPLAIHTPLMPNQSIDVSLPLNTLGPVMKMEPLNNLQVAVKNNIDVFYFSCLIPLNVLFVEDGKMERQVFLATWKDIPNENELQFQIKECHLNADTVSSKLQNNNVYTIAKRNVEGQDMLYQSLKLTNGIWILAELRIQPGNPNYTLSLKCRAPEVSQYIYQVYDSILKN
Chain of Beta-2 adrenergic receptor (Homo sapiens) (P07550 whole entry, looked up): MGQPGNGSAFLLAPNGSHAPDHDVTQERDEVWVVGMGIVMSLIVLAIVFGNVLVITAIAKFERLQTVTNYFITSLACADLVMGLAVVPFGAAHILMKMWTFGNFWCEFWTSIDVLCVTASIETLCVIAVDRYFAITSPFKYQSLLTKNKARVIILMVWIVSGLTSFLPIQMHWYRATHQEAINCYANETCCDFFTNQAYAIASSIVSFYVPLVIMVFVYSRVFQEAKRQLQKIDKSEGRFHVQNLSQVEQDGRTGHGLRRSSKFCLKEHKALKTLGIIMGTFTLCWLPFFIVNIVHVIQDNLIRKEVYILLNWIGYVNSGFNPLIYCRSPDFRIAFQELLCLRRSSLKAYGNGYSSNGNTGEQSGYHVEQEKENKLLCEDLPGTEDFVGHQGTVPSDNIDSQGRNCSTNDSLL
Chain of Integrin beta-1 (Homo sapiens) + Integrin alpha-4 (Homo sapiens) (P05556 whole entry, looked up): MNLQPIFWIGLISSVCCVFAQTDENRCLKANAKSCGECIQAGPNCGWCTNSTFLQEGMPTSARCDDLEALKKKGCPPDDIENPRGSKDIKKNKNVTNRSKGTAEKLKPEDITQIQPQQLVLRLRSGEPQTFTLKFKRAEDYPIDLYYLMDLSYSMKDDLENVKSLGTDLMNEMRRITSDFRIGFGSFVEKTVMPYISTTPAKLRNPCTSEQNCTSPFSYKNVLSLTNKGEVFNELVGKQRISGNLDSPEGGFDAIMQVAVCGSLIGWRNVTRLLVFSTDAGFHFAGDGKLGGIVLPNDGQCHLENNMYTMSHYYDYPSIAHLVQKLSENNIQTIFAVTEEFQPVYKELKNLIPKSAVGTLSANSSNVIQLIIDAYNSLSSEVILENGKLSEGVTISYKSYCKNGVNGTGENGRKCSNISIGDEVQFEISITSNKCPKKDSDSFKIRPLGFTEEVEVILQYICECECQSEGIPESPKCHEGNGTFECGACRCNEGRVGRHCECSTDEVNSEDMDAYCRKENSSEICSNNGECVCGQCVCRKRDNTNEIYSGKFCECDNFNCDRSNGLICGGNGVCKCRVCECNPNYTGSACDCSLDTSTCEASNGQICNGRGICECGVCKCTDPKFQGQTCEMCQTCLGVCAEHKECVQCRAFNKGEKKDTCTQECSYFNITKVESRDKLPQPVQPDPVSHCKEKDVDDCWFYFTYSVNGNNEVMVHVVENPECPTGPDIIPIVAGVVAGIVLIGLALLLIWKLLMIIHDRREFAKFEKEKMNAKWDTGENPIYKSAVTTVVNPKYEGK
Chain of Integrin beta-1 (Homo sapiens) + Integrin alpha-4 (Homo sapiens) (P13612 whole entry, looked up): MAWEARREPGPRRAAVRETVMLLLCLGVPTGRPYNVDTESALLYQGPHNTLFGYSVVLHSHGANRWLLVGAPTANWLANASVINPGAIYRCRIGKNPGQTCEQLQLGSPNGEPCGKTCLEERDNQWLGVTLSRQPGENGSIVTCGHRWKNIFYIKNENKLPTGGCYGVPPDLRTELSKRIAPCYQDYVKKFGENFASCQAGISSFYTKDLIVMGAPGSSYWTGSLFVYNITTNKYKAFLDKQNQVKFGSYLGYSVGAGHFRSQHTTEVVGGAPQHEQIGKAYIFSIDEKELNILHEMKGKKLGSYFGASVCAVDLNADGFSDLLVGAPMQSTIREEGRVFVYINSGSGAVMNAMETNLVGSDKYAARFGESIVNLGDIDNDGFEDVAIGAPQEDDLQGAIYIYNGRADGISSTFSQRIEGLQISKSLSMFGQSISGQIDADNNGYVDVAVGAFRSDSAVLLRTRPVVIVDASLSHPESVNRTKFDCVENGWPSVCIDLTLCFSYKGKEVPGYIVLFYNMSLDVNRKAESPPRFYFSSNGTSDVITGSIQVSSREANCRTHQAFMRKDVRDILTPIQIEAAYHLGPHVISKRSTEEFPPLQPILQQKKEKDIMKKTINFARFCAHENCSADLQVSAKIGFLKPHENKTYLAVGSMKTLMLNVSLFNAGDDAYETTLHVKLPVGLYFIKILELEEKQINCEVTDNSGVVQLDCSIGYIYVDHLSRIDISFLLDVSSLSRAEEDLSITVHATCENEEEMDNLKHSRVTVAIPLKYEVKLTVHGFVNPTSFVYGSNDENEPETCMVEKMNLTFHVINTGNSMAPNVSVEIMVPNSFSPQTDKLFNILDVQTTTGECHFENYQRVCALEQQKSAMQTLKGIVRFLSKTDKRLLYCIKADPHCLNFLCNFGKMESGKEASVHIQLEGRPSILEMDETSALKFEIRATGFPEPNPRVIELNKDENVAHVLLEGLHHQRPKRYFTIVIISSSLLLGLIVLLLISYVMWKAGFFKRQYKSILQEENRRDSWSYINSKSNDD
Chain of Beta-adrenergic receptor kinase 1 (Homo sapiens) (P25098 whole entry, looked up): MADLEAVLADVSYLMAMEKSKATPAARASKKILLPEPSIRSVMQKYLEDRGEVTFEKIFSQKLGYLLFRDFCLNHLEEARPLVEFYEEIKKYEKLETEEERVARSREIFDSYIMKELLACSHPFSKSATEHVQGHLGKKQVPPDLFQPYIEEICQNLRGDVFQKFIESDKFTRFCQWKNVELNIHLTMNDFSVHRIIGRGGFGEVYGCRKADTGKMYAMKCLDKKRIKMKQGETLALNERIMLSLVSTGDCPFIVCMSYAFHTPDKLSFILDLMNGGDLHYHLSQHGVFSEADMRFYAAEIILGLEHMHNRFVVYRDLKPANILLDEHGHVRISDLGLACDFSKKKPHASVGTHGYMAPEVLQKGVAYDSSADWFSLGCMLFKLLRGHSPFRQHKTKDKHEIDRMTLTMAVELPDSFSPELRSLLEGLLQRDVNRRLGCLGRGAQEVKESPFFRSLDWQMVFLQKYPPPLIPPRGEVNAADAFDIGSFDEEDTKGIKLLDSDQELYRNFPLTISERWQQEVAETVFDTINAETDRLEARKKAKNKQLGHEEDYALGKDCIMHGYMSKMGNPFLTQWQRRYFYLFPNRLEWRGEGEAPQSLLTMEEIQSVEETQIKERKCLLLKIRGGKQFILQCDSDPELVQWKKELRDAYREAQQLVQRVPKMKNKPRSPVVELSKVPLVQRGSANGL

Compound	percent of DMSO control GFP [1]	GFP response vs DMSO [2]	percent response of DMSO control [3]	GFP response vs DMSO [4]	GFP response, % of DMSO [5]	double positive events [6] [%]	vesicle binding response [6]	inhibition [7]	superoxide response (% of plate) [8]	aptamer binding inhibition [9]	response [10]	inhibition [11]	response [12]	binding (% of control) [13]	efflux inhibition (fraction of control) [14]	inhibition [15]	differentiation response [16]
Cc1c(OCC(F)(F)F)ccnc1CS(=O)c1nc2ccccc2[nH]1 (centres undefined)	95.1% (inactive)	101% (inactive)	97% (inactive)	119% (inactive)	118% (inactive)	58.8	153% (inactive)	-64.1% (inactive)	111% (inactive)	1% (inactive)	24.6% (inactive)	-4.09% (inactive)	-4.18% (inactive)	106% (inactive)	0.04 (inactive)	-6% (inactive)	-4% (inactive)
Cc1ccccc1C(=O)Nc1ccccc1C(=O)NCC(C)C	100% (inactive)	107% (inactive)	104% (inactive)	118% (inactive)	108% (inactive)	63.7	208% (inactive)	7.4% (inactive)	118% (inactive)	3% (inactive)	-22.2% (inactive)	35.6% (inactive)	-2.23% (inactive)	99.9% (inactive)	0 (inactive)	-1% (inactive)	2.89% (inactive)
CN1[C@@H]2CC[C@H]1CC(OC(=O)C(CO)c1ccccc1)C2 (some centres undefined)	99.6% (inactive)	97.7% (inactive)	103% (inactive)	86.1% (inactive)	98% (inactive)	61.1	163% (inactive)	8.29% (inactive)	113% (inactive)	25% (inactive)	-0.25% (inactive)	-4.27% (inactive)	3.64% (inactive)	101% (inactive)	-0.205 (inactive)	7% (inactive)	-13.3% (inactive)
OCCC1CN(Cc2ccccc2-c2ccco2)CCN1C1CCCC1 (centres undefined)	99% (inactive)	97.6% (inactive)	93.1% (inactive)	110% (inactive)	110% (inactive)	59	123% (inactive)	12.5% (inactive)	95% (inactive)	0% (inactive)	-21.4% (inactive)	-16.3% (inactive)	4.26% (inactive)	101% (inactive)	0.04 (inactive)	1% (inactive)	-3.02% (inactive)
COc1cc2c(cc1OC)CN(Cc1ccc(C)s1)CC2	102% (inactive)	106% (inactive)	105% (inactive)	88.1% (inactive)	98% (inactive)	64.1	349% (inactive)	-13.9% (inactive)	103% (inactive)	4% (inactive)	-7.1% (inactive)	14.8% (inactive)	-3% (inactive)	101% (inactive)	0.05 (inactive)	4% (inactive)	2.2% (inactive)
CCOc1ccc(C(=O)NC(C)C2COc3ccccc3O2)cc1 (centres undefined)	99.5% (inactive)	104% (inactive)	95.7% (inactive)	110% (inactive)	106% (inactive)	61.2	111% (inactive)	7.4% (inactive)	108% (inactive)	6% (inactive)	-18% (inactive)	-0.3% (inactive)	-8.02% (inactive)	106% (inactive)	-0.17 (inactive)	1% (inactive)	4.86% (inactive)
CCC(=O)O[C@]1(C(=O)CCl)[C@@H](C)C[C@H]2[C@@H]3CCC4=CC(=O)C=C[C@]4(C)[C@@]3(F)[C@@H](O)C[C@@]21C	99.8% (inactive)	103% (inactive)	106% (inactive)	91.5% (inactive)	106% (inactive)	64.6	228% (inactive)	-9.13% (inactive)	120% (inactive)	4% (inactive)	11.3% (inactive)	3.88% (inactive)	-2.3% (inactive)	97.9% (inactive)	1.03 (active)	-10% (inactive)	-13.3% (inactive)
